Laboratory results: PubChem BioAssay (Tox21)
Records with an inconclusive call do not appear. The source made the active and inactive calls. Unless noted, calls come from the whole dose curve.

Experiments:
[1] = Nuclear factor erythroid 2-related factor 2/antioxidant responsive element (Nrf2/ARE) small molecule agonists: qHTS cell viability counter screen in human keratinocytes (AID 1919968; active = well fitted curve in the direction sought with a large enough effect in the repeat runs; an effect the other way counts as inactive or inconclusive; note: nearly all actives have a fitted effect of over 55% in size)
Procedure, shortened: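 Measured as CellTiter-Fluor fluorescence, this readout tracks cytotoxicity in the same wells as the ARE-luciferase screen. HaCaT reporter cells (1,500/well) received compounds after a 5 h pre-incubation and were exposed for 23 h.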

[2] = Nuclear factor erythroid 2-related factor 2/antioxidant responsive element (Nrf2/ARE) small molecule agonists: luciferase reporter gene qHTS assay in human keratinocytes (AID 1919969); note: nearly all actives have a fitted effect of over 35% in size; note: potency is the fitted concentration of half-maximal effect
[3] = target: Gonadotropin-releasing hormone receptor (Homo sapiens) (UniProt P30968); test: Human gonadotropin-releasing hormone receptor (GnRHR) small molecule agonists, calcium flux assay in GnRHR-HEK293 cells (AID 1920063); note: nearly all actives have a fitted effect of over 35% in size
Procedure, shortened: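 Fluorescence kinetics (480 nm excitation, 540 nm emission; 3 min, 1 s steps) report calcium mobilisation in human GnRHR-HEK293 cells in agonist mode. Dye incubation: 1 h, 37 C.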

[4] = target: KiSS-1 receptor (Homo sapiens) (UniProt Q969F8); test: Human kisspeptin (KISS1R) small molecule agonists, calcium flux assay in KISS1R-HEK293 cells (AID 1920064; active = well fitted curve in the direction sought with a large enough effect in the repeat runs; an effect the other way counts as inactive or inconclusive)
Procedure, shortened: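 Measures KISS1R agonism through calcium-sensitive dye fluorescence in stably transfected HEK293 cells, read for 3 min after pin-tool compound delivery; 15-point titrations in triplicate.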

[5] = G protein-coupled receptor (GPCR) small molecule agonists, calcium flux assay: HEK293 wild type cell line counter screen (AID 1920065)
Procedure, shortened: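 Readout: fluorescence at 480 nm excitation/540 nm emission, sampled at 1 s intervals for 3 min. Cells had been cultured 18 h, then dye-loaded 1 h at 37 C before compound or ATP addition.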

[6] = p53 small molecule agonists, cell-based qHTS assay with rat liver microsomes (AID 1963578)
Procedure, shortened: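 Agonist mode in p53RE-bla reporter cells, with compounds co-incubated 16 h at 37 C alongside 0.5 mg/mL rat liver microsomes and 0.5 mg/mL NADPH (final), followed by a 2 h LiveBLAzer detection step.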

[7] = p53 small molecule agonists, cell-based qHTS assay with human liver microsomes: qHTS cell viability counter screen (AID 1963579); note: nearly all actives have a fitted effect of over 45% in size
Procedure, shortened: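 Metabolically activated exposure: compounds, human liver microsomes and NADPH (0.5 mg/mL final apiece) were added to p53RE-bla cells seeded 5 h earlier, left 16 h at 37 C, and then assessed for viability by CellTiter-Glo luminescence.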

[8] = p53 small molecule agonists, cell-based qHTS assay with rat liver microsomes: qHTS cell viability counter screen (AID 1963580); note: nearly all actives have a fitted effect of over 45% in size
Procedure, shortened: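 Viability is assessed in parallel with the p53 reporter read: HCT-116 p53RE-bla cells receive compounds plus rat microsomes and NADPH (0.5 mg/mL final apiece), incubate 16 h at 37 C, and then CellTiter-Glo luminescence is recorded.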

[9] = p53 small molecule agonists, cell-based qHTS assay: qHTS cell viability counter screen (AID 1963581); note: nearly all actives have a fitted effect of over 45% in size
Procedure, shortened: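 In the same plates used for the p53 bla reporter, HCT-116 cells given compounds for 16 h at 37 C received CellTiter-Glo; luminescence was recorded 30 min later at room temperature.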

[10] = target: 5-hydroxytryptamine receptor 2A (Homo sapiens) (UniProt P28223); test: 5-hydroxytryptamine receptor 2A (HTR2A) small molecule antagonists, cell-based qHTS assay (AID 1963586); note: nearly all actives have a fitted effect of over 45% in size
Procedure, shortened: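 Antagonist-mode intracellular calcium assay: DOI (4 nM) added after 5 min compound pre-incubation at room temperature to dye-loaded HTR2A-CHO cells. Fluorescence followed for 3 min, sampled every second.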

[11] = target: 5-hydroxytryptamine receptor 2A (Homo sapiens) (UniProt P28223); test: 5-hydroxytryptamine receptor 2A (HTR2A) small molecule agonists, cell-based qHTS assay (AID 1963587); note: nearly all actives have a fitted effect of over 30% in size
Procedure, shortened: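 CHO cells stably expressing human HTR2A, plated 18 h, loaded with calcium dye 1 h at 37 C. Agonist mode: compounds added and intracellular calcium fluorescence recorded kinetically for 2 min at 1 sec intervals.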

[12] = target: Muscarinic acetylcholine receptor M1 (Homo sapiens) (UniProt P11229); test: Cholinergic receptor muscarinic 1 (CHRM1) small molecule antagonists, cell-based qHTS assay (AID 1963588); note: nearly all actives have a fitted effect of over 40% in size
Procedure, shortened: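 CHRM1-CHO calcium-flux assay, antagonist mode. Cells were seeded 18 h, dye-loaded 1 h at 37 C and given compound for 5 min at RT, then acetylcholine was added at 50nM. FDSS fluorescence was read 3 min; 15 concentrations, three runs.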

[13] = target: Muscarinic acetylcholine receptor M1 (Homo sapiens) (UniProt P11229); test: Cholinergic receptor muscarinic 1 (CHRM1) small molecule agonists, cell-based qHTS assay (AID 1963589); note: nearly all actives have a fitted effect of over 35% in size
Procedure, shortened: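 Each compound was tested at 15 concentrations across three independent runs on dye-loaded CHO cells stably expressing human CHRM1, reading intracellular calcium fluorescence kinetically at 1 sec intervals.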

[14] = cAMP Responsive Elements (CRE) small molecule agonists, cell-based qHTS assay (AID 1963590)
Procedure, shortened: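 Cell line: CRE-bla HEK 293T; medium DMEM/10% dialyzed FBS/0.1 mM NEAA/1 mM pyruvate/25 mM HEPES; 3 h compound exposure; beta-lactamase FRET readout after 2 h substrate loading at RT.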

[15] = cAMP Responsive Elements (CRE) small molecule antagonists, cell-based qHTS assay (AID 1963591; active = well fitted inhibition curve with a large enough effect in the signal ratio in the repeat runs, not every such curve was filed as active; the % refers to the signal ratio)
Procedure, shortened: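 Inhibition of NKH477-driven (0.25 uM final) CRE-beta-lactamase signal in HEK293T cells, 3 h compound exposure at 37 °C, detected by FRET substrate fluorescence.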

[16] = target: Beta-2 adrenergic receptor (Homo sapiens) (UniProt P07550); test: Adrenergic beta2 receptor (ADRB2) small molecule agonists, cell-based qHTS assay (AID 1963593);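 note: CHO cells stably overexpressing human ADRB2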
Procedure, shortened: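 CHO cells stably over-expressing ADRB2 were plated overnight at 37C, then dosed with compounds plus a stimulation mix containing 100uM IBMX and 25uM Ro-20-1724 for 0.5hr at room temperature. cAMP was measured by HTRF competition, 1hr.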

[17] = target: D(2) dopamine receptor (Homo sapiens) (UniProt P14416); test: Dopamine D2 receptor (DRD2) small molecule antagonists, cell-based qHTS assay (AID 1963595; active = well fitted inhibition curve with a large enough effect in the signal ratio in the repeat runs, with a control signal flat; the % refers to the signal ratio)
Procedure, shortened: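 In this cell-based antagonist screen, compounds act for 10 min at room temperature before a 30 min challenge with 12 nM quinpirole and 200 nM NKH477. cAMP is quantified by HTRF competition in DRD2-HEK293 cells containing 0.1 mM Ro20-1724.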

[18] = p53 small molecule agonists, cell-based qHTS assay (AID 1963582; active = well fitted activation curve with a large enough effect in the signal ratio in the repeat runs, not every such curve was filed as active; the % refers to the signal ratio)
Procedure, shortened: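 Compounds are pin-transferred in DMSO onto p53RE-bla cells and incubated 16 h at 37 C. The B/G FRET beta-lactamase substrate is then applied for 2 h at RT and fluorescence recorded.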

[19] = target: Beta-2 adrenergic receptor (Homo sapiens) (UniProt P07550); test: Adrenergic beta2 receptor (ADRB2) small molecule antagonists, cell-based qHTS assay (AID 1963592); note: nearly all actives have a fitted effect of over 50% in size; note: potency is the fitted concentration of half-maximal effect; for activity change, negative = inhibition: series mostly up to about 92 µM
Procedure, shortened: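 Cells (CHO, stable ADRB2 overexpression) incubated 18-20hr at 37C; compounds added from DMSO; agonist mix (1nM isoproterenol, 100uM IBMX, 25uM Ro-20-1724) added; 0.5hr RT; d2-cAMP and anti-cAMP-cryptate added; 1hr RT; 665/615 nm read.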

[20] = target: D(2) dopamine receptor (Homo sapiens) (UniProt P14416); test: Dopamine D2 receptor (DRD2) small molecule agonists, cell-based qHTS assay (AID 1963594); note: nearly all actives have a fitted effect of over 35% in size
Procedure, shortened: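 HEK293 cells stably expressing human DRD2, pre-treated with PDE inhibitor Ro20-1724 (0.1 mM final) and compound 10 min at room temperature, then stimulated with NKH477 (200nM […]) for 30 min. cAMP read by HTRF (665/620 nm).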
% is set by controls: 0 for no effect and ±100 for the full control effect.

Sequence of 5-hydroxytryptamine receptor 2A (Homo sapiens) (P28223 whole entry, looked up): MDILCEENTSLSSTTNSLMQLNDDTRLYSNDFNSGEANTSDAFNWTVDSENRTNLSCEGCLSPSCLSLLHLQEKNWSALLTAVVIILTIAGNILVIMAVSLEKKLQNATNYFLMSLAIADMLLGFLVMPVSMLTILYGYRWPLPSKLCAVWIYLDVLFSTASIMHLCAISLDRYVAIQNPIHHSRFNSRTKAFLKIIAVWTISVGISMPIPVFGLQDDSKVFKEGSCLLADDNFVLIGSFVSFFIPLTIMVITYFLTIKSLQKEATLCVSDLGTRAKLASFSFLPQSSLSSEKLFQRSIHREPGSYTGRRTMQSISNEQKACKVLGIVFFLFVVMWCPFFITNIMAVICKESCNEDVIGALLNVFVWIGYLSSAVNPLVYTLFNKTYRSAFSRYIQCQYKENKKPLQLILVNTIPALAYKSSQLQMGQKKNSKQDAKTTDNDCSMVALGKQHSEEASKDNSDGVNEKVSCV
Sequence of KiSS-1 receptor (Homo sapiens) (Q969F8 whole entry, looked up): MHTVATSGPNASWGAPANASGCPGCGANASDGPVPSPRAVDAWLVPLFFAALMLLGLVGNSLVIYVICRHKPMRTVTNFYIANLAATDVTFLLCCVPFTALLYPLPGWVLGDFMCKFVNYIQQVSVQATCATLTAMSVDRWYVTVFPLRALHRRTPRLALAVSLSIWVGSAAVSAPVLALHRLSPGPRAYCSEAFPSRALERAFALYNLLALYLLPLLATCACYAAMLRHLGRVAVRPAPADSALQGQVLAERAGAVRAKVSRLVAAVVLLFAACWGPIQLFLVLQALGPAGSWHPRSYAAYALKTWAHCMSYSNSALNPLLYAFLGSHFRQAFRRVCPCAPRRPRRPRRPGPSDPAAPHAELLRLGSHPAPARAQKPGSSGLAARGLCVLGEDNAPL
Sequence of Gonadotropin-releasing hormone receptor (Homo sapiens) (P30968 whole entry, looked up): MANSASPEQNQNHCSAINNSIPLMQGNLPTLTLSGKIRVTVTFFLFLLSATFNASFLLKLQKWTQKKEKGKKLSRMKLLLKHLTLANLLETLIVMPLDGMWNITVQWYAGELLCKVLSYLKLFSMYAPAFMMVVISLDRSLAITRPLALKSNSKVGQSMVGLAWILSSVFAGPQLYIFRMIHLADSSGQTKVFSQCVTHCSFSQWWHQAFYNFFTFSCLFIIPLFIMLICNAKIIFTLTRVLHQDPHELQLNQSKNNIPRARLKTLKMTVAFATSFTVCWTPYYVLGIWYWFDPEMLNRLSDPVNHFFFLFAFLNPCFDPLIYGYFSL
Sequence of Beta-2 adrenergic receptor (Homo sapiens) (P07550 whole entry, looked up): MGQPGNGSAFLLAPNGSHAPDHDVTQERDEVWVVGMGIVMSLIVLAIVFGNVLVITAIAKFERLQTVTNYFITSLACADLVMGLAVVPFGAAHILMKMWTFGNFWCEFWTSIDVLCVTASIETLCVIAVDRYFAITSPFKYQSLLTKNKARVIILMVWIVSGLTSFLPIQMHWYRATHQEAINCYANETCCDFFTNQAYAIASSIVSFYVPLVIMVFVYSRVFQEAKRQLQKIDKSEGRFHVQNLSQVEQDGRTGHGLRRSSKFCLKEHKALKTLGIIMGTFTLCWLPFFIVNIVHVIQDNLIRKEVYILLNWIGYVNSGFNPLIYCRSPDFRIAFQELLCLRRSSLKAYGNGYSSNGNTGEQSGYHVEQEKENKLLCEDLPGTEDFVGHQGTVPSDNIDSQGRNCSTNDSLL
Sequence of Muscarinic acetylcholine receptor M1 (Homo sapiens) (P11229 whole entry, looked up): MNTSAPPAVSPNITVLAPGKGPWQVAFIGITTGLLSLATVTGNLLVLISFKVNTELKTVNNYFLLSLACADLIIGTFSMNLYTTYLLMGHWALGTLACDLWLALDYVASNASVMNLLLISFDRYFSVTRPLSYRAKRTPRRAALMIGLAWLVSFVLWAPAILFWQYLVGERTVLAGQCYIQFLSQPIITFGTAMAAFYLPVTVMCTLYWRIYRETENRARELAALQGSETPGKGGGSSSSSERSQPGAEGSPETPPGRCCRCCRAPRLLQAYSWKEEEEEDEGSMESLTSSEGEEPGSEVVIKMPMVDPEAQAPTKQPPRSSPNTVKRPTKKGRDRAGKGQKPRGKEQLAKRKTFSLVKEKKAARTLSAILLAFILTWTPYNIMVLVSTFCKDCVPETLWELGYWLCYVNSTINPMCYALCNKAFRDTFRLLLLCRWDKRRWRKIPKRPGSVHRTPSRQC
Sequence of D(2) dopamine receptor (Homo sapiens) (P14416 whole entry, looked up): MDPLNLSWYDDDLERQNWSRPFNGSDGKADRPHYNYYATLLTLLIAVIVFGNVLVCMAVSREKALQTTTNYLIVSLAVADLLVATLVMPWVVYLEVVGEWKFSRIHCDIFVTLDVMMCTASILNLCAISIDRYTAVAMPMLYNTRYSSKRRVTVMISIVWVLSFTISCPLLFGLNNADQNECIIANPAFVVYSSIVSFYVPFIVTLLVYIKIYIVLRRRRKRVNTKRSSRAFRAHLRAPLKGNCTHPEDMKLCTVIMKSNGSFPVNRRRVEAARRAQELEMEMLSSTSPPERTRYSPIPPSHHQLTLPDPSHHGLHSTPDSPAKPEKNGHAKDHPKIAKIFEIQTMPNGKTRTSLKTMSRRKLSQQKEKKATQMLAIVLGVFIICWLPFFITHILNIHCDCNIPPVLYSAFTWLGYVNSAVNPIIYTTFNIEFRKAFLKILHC

CCCCOC(=O)c1ccccc1
inactive: Potency [1] | Potency [2] | Potency [3] | Potency [4] | Potency [5] | Potency [6] | Potency [7] | Potency [8] | Potency [9] | Potency [10] | Potency [11] | Potency [12] | Potency [13] | Potency [14] | Potency [15] | Potency [16] | Potency [17]

C=CC(=O)[O-].C=CC(=O)[O-].[Zn+2]
inactive: Potency [1] | Potency [2] | Potency [3] | Potency [4] | Potency [5] | Potency [6] | Potency [7] | Potency [8] | Potency [9] | Potency [18] | Potency [11] | Potency [12] | Potency [13] | Potency [14] | Potency [15] | Potency [19] | Potency [16] | Potency [20] | Potency [17]

NCc1ccccc1
inactive: Potency [1] | Potency [2] | Potency [3] | Potency [4] | Potency [5] | Potency [6] | Potency [7] | Potency [8] | Potency [9] | Potency [10] | Potency [11] | Potency [12] | Potency [13] | Potency [14] | Potency [15] | Potency [19] | Potency [16] | Potency [20] | Potency [17]

Cc1cc2cc3c(C)cc(=O)oc3c(C)c2o1
inactive: Potency [1] | Potency [2] | Potency [3] | Potency [4] | Potency [5] | Potency [6] | Potency [7] | Potency [8] | Potency [9] | Potency [18] | Potency [14] | Potency [15] | Potency [19] | Potency [20] | Potency [17]

O=C(O)CCc1nc2ccccc2[nH]1
inactive: Potency [1] | Potency [2] | Potency [3] | Potency [4] | Potency [5] | Potency [6] | Potency [7] | Potency [8] | Potency [9] | Potency [18] | Potency [11] | Potency [13] | Potency [14] | Potency [15] | Potency [19] | Potency [20] | Potency [17]

COC(=O)CSc1cc(N=c2sc(=O)n3n2CCCC3)c(F)cc1Cl
inactive: Potency [1] | Potency [2] | Potency [3] | Potency [4] | Potency [5] | Potency [6] | Potency [7] | Potency [8] | Potency [9] | Potency [10] | Potency [11] | Potency [12] | Potency [13] | Potency [19] | Potency [17]

Cc1c(NC(=O)c2cccnc2)c(=O)n(-c2ccccc2)n1C
inactive: Potency [1] | Potency [2] | Potency [3] | Potency [4] | Potency [5] | Potency [6] | Potency [7] | Potency [8] | Potency [9] | Potency [18] | Potency [10] | Potency [11] | Potency [12] | Potency [13] | Potency [15] | Potency [19] | Potency [16] | Potency [20] | Potency [17]

O=C1c2ccccc2Cc2ccccc21
active: Potency [2] 61.6 µM
inactive: Potency [1] | Potency [3] | Potency [4] | Potency [5] | Potency [6] | Potency [7] | Potency [8] | Potency [9] | Potency [18] | Potency [11] | Potency [13] | Potency [19] | Potency [20] | Potency [17]

C[C@@H]1C[C@H]2[C@@H]3CCC4=CC(=O)C=C[C@]4(C)[C@@]3(F)[C@@H](O)C[C@]2(C)[C@@]1(O)C(=O)COC(=O)c1ccncc1
inactive: Potency [1] | Potency [2] | Potency [3] | Potency [4] | Potency [5] | Potency [6] | Potency [7] | Potency [8] | Potency [9] | Potency [18] | Potency [11] | Potency [13] | Potency [14] | Potency [15] | Potency [19] | Potency [17]

Cc1ccccc1C(=O)Nc1ccc(C(=O)N2CCCC(O)c3cc(Cl)ccc32)c(C)c1 (stereo unspecified)
inactive: Potency [1] | Potency [2] | Potency [3] | Potency [4] | Potency [5] | Potency [6] | Potency [7] | Potency [8] | Potency [9] | Potency [18] | Potency [11] | Potency [12] | Potency [13] | Potency [14] | Potency [15] | Potency [19] | Potency [20]

COC(=O)c1cc(Cl)ccc1[N+](=O)[O-]
inactive: Potency [1] | Potency [2] | Potency [3] | Potency [4] | Potency [5] | Potency [6] | Potency [7] | Potency [8] | Potency [9] | Potency [18] | Potency [11] | Potency [12] | Potency [13] | Potency [14] | Potency [19] | Potency [20]

CN(C)CCCN(C)C
inactive: activity change, negative = cytotoxicity [1] 3.36% [at 8.39 µM] | activity, positive = activation [2] -12.5% [at 8.39 µM] | activity change [3] -0.775% [at 5.22 µM, active compounds read high] | activation [4] -0.798% [at 6.97 µM] | activation [5] -1.22% [at 5.23 µM] | activation [6] 5.56% [at 5.99 µM] | activity change, negative = cytotoxicity [7] -2.9% [at 5.99 µM] | activity change, negative = cytotoxicity [8] 0.34% [at 5.99 µM] | activity change, negative = cytotoxicity [9] -23% [at 5.99 µM] | activation [18] 3.48% [at 5.99 µM] | activity, negative = inhibition [10] 12.1% [at 5.62 µM] | activation [11] -0.769% [at 7.02 µM] | activity, negative = inhibition [12] 1.9% [at 5.58 µM] | activation [13] -0.0477% [at 6.97 µM] | activation [14] -0.0363% [at 8.39 µM] | activity change, negative = inhibition [15] -6.12% [at 8.39 µM] | activity change, negative = inhibition [19] 3.37% [at 8.39 µM] | activity change, negative = inhibition [17] 3.98% [at 8.38 µM]

CCOC(=O)COC(=O)c1cc(Oc2ccc(C(F)(F)F)cc2Cl)ccc1[N+](=O)[O-]
inactive: Potency [1] | Potency [2] | Potency [3] | Potency [4] | Potency [5] | Potency [6] | Potency [7] | Potency [8] | Potency [9] | Potency [10] | Potency [11] | Potency [12] | Potency [13] | Potency [20]
active: Potency [19] 61.1 µM

Cc1ccc(C(=O)C(C)CN2CCCCC2)cc1 (stereo unspecified)
inactive: Potency [1] | Potency [2] | Potency [3] | Potency [4] | Potency [5] | Potency [6] | Potency [7] | Potency [8] | Potency [9] | Potency [18] | Potency [15] | Potency [19] | Potency [20]
